# Screens from PubChem BioAssay.
# Only some compounds are listed: those with a hit (about 2.2% of all), similar ones and a draw of the others.
# EBNA-1 inhibitor – EBNA-1 DNA-binding inhibitors, primary screen, biochemical, fluorescence polarization; 0.34% of 300,000 active; inhibition, % at 14.8 µM; AID 1950, 2009; in the data active means inhibition above about 28%
# dFosB activator – activators of delta FosB homodimer, primary screen, biochemical, fluorescence polarization, TAMRA-CDK5 oligo, single point | Protein FosB (Mus musculus), P13346 | purified delta FosB; percent of positive-control signal above neutral wells | activation, % at 25 µM | 0.99% of 340,000 active | AID 493131, 2011;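 active means mean activation above about 17%, with every replicate also reaching it, limit read from the data, passing the limit was not always enough; inconclusive means only one of the two conditions met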
# Target sequence (P13346 whole entry, looked up): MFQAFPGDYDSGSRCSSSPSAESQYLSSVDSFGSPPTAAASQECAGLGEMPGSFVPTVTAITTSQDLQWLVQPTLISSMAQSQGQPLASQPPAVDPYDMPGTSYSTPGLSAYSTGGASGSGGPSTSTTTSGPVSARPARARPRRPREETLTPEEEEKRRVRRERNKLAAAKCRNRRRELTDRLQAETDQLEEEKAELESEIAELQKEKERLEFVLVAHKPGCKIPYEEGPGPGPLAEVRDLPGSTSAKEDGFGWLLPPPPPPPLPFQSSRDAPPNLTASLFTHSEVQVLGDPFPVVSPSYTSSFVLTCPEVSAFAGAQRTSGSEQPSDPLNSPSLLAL
# PolyA inhibitor – polyadenylation inhibitors in yeast reporter cells, primary screen, luminescence, S. cerevisiae | 0.02% of 300,000 active | activity score, % at 12 µM | S. cerevisiae SKY197-pL101 polyadenylation reporter, beta-gal luminescence; efflux-impaired pdr1/pdr3 knockout yeast; score 100 = 6 SD above DMSO;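 active means lowest replicate activity score at least 50, where 100 means six control SD above control mean; inconclusive means lowest score under 50 but half or more replicates reach 50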;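 further: yeast exposed to compound for 9 h at 30 °C; higher score means more reporter readthrough which indicates perturbed polyadenylation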
# NALP1 yeast inh – NALP1 inflammasome inhibitors in reconstituted yeast, colorimetric, S. cerevisiae, triplicate retest; AID 2071, 2009; S. cerevisiae NALP1/ASC/caspase-1 growth, X-gal OD620, 72 h; inhibition, % at 10 µM; 0.61% of 280,000 active; in the data active means inhibition mostly above about 24%, no sharp cut-off; inactive means mostly below about 32%
# ZTA counter – blocks Epstein-Barr virus ZTA, an EBNA-1 counter-screen; P03206; 0.15% of 320,000 active; inhibition, % at 11 µM; ZTA-DNA binding, fluorescence polarization; in the data active means inhibition above about 33%
# Target sequence (P03206 whole entry, looked up): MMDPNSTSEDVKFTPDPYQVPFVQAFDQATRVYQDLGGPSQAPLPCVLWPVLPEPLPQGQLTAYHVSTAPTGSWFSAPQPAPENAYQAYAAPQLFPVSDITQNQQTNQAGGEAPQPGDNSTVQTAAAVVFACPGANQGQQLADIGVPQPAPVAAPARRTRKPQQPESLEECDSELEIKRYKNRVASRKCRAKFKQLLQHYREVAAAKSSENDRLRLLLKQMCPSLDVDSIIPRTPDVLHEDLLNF
# NLRP3 yeast inh – NALP3 inflammasome inhibitors in reconstituted yeast, primary screen, luminescence, uHTS; 0.39% of 330,000 active; Yeast reconstituted NLRP3/ASC/caspase-1, beta-gal luminescence, 24 h; inhibition, % at 10 µM;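 active means inhibition of 50% or more; inactive means inhibition below 50%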;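 further: plate controls were induced DMSO wells for no effect and uninduced yeast grown without galactose for full effect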
# * marks the source's active call; other numbers are inactive results; ? = inconclusive; . = not tested or not shown.
SMILES,EBNA-1 inhibitor,dFosB activator,PolyA inhibitor,NALP1 yeast inh,ZTA counter,NLRP3 yeast inh
Cc1cccc(/C(N)=N/OC(=O)Cc2ccccc2)c1,4.9,-2.5,-7.5,-12.1,3.3,5.7
CC1(C)CC2(CCCN3C(=O)CSC32)CCS1 (centres undefined),-5.3,-3.4,21.1,38.0*,8.1,10.4
CC(=O)c1sc(NS(=O)(=O)c2ccc(C)cc2)nc1-c1ccccc1,-12.2,1.4,-8.4,3.0,3.0,8.4
O=C1CCc2cc(Br)ccc2O1,.,-1.8,.,.,.,.
O=C(COC(=O)/C=C/c1ccco1)NCCN1C(=O)CSC1=O,.,-6.2,.,.,.,.
O=C(NCc1ccco1)c1ccc(C(=O)NCc2ccco2)cc1,.,2.2,.,.,.,.
CCc1nn2c(N)c(/C=C3\C=Nc4ccccc43)c(=O)nc2s1,-0.7,-14.1,11.3,27.0,1.6,10.9
COc1ccc(CNc2ncnc3sccc23)cc1,-9.5,-12.8,114.0*,12.2,10.1,35.6
O=C(Nc1nc(-c2ccc(Cl)cc2)cs1)c1cccnc1,7.4,?,-9.7,5.2,29.7,5.6
CCCCc1c(C)c(C#N)c2nc3ccccc3n2c1NCCN(C)C,.,-6.0,-10.3,34.2*,.,26.0
COc1ccccc1OCC(=O)NCCSCc1ccccc1Cl,-9.1,1.7,-31.8,50.8*,-6.0,12.8
Cc1oc2cc(O)ccc2c(=O)c1Oc1ccc2ccccc2c1,4.4,-1.9,-20.3,32.4*,12.9,18.1
Fc1cccc(NCCc2c[nH]c3ccccc23)n1,-14.7,-6.0,-12.4,12.7,0.4,32.2
O=C(Nc1ccc2c(c1)C(=O)NC2=O)c1cc(Cl)ccc1Cl,2.2,-0.9,-11.7,29.8,-7.8,7.8
Cc1ccc(-c2nc(Nc3cccc(O)c3)c3ccccc3n2)cc1,-7.8,22.0*,3.0,21.8,6.2,24.7
Cc1noc(NS(=O)(=O)c2ccc(NC(=O)CC(C)C)cc2)c1C,-9.0,1.9,4.0,37.9*,2.4,-3.8
COc1cc(OC)cc(C(=O)O/N=C(\N)c2cccc(C)c2)c1,-20.1,-5.3,-8.8,43.1*,-5.1,26.6
COc1cc(/C=N/NC(=O)C(=O)NCC2CCCO2)ccc1OCC(=O)N1CCOCC1 (centres undefined),7.2,0.7,-1.5,-13.9,4.2,16.6
O=C1CN(C(=O)COC(=O)c2ccc(Br)o2)c2ccccc2N1,.,1.9,.,.,.,12.4
Cc1nc2ccc3nc(NC(=O)c4ccc5c(c4)OCCO5)sc3c2s1,9.0,173.1*,10.5,24.7,18.3,12.1
Cn1c(SCC(=O)Nc2ccc3[nH]c(=O)[nH]c3c2)nnc1-c1ccc(F)cc1,-5.4,-4.0,-11.5,.,-24.5,4.9
CCOc1ccccc1NC(=O)/C=C/C(N)=O,-2.1,3.7,-2.5,54.1*,15.6,42.4
Cc1ccc(OC(=S)Nc2ccc(O)cc2)cc1,-2.6,-1.7,.,68.9*,-11.4,15.4
O=C(O)CCCc1ccc2ccc3cccc4ccc1c2c34,11.0,-6.7,-64.5,12.7,15.7,48.1
CCCCCOc1ccc(Br)cc1CSC(=N)N,.,-38.2,11.0,52.3*,.,.
SMILES,EBNA-1 inhibitor,dFosB activator,PolyA inhibitor,NALP1 yeast inh,ZTA counter,NLRP3 yeast inh
Cc1nnc(C)c2c(C)n(-c3ccc4ncccc4c3)c(C)c12,-4.2,.,-6.5,25.4*,12.1,-6.0
CCOc1ccc(-n2c(SCC(=O)Nc3ccc(CC)cc3)nc3n[nH]c(C)c3c2=N)cc1,13.1,?,-3.4,16.7,7.5,-11.5
C=C(C1=CCN(S(=O)(=O)C(C)(C)C)[C@@H]1CCO)c1ccccc1,.,-0.6,.,.,.,.
CN(C)CCCN(C(=O)c1ccc(S(=O)(=O)N2CCc3ccccc3C2)cc1)c1nc2ccc(F)cc2s1,0.3,68.7*,-6.0,20.1,-10.7,27.1
Cc1cccc(NC(=O)CNC(=O)CSc2nnc(C(F)(F)F)n2C)c1C,.,-7.7,.,.,0.1,0.6
Cc1nc(-c2ccc3c(c2)OCCCO3)cs1,-5.2,4.2,8.0,42.0*,7.2,17.4
CN1CCN(C(=S)Nc2ccc(Cl)c(Cl)c2)CC1,1.8,-5.3,1.7,48.0*,2.0,-18.1
CC(C)(C)C1CCc2onc(C(=O)NC3CCCC3)c2C1 (centres undefined),0.3,5.6,-6.2,-13.9,12.1,18.0
S=c1[nH]nc(-c2cccc(Cl)c2)n1/N=C/c1ccc(-c2ccccc2Br)o1,8.2,41.9*,-4.0,-7.9,7.9,2.9
O=C(CCN1CCN(Cc2ccccc2)CC1)NNC(=O)Nc1cccc([N+](=O)[O-])c1,.,-11.1,5.9,25.7*,.,22.1
CCc1ccccc1NC(=O)C1CCN(S(C)(=O)=O)CC1,0.1,.,-16.5,.,2.9,22.1
COc1ccc(NC(=O)CC2Sc3ncnn3C2=O)cc1 (centres undefined),-2.1,6.7,-7.3,94.8*,-2.0,10.8
CCCCNc1nc(-c2ccccc2)c(C(=O)OCC)cc1C#N,-6.0,-11.7,-15.9,44.4*,10.2,20.6
O=C(Nc1cccc(Cl)c1)NC1CC2CCC1C2 (centres undefined),0.9,-3.7,0.7,15.3,-14.8,31.0
OCCCNc1c2ccccc2nc2ccccc12,8.7,18.6*,-26.2,5.2,-2.0,1.6
O=C(c1ccc2c(=O)n(Cc3ccc(Cl)cc3)c(=S)[nH]c2c1)N1CCCC1,-0.6,15.2,-1.7,-2.7,-5.0,-2.8
Cc1c(CCOC(=O)CC23CC4CC(CC(C4)C2)C3)sc[n+]1CC(=O)c1ccccc1,-15.9,-0.1,-18.4,34.7*,0.2,-3.7
CCc1ccc2c(COC(=O)CNS(=O)(=O)c3ccc(NC(C)=O)cc3)cc(=O)oc2c1,-0.8,?,16.0,26.7,13.4,8.5
Cc1ccnc(NC(=O)CN(C)S(=O)(=O)c2cccc3nsnc23)c1,-1.8,-3.5,6.1,-1.8,11.9,7.4
Cc1ccc(C(=O)Nc2ccc(S(=O)(=O)N3CCOCC3)cc2)cc1,2.5,0.0,7.4,3.1,-11.2,8.9
O=C(Nc1ccc(F)cc1)Nc1cccnc1,.,0.3,6.1,9.3,.,.
O=C(NC1CCCCC1)N1CCN(C(c2ccccc2)c2ccccc2)CC1,-8.2,-5.8,0.1,41.0*,-5.7,15.3
CCc1nnc(NC(=O)CSc2nnc(-c3cccnc3)n2CC)s1,-3.4,-3.4,0.0,39.5*,-14.9,12.0
